FBPA Giardia inh = blocks Giardia fructose-bisphosphate aldolase activity. purified Giardia FBPA. AID 2451. 290,000 tested, 0.71% active. Potency, µM (titrated, usually from 59.6 µM), for the others: at the highest dose activity, negative = inhibition, hits mostly inhibitors. A8B2U2; note: nearly all actives have a fitted effect of over 55% in size
Target sequence (A8B2U2 whole entry, looked up): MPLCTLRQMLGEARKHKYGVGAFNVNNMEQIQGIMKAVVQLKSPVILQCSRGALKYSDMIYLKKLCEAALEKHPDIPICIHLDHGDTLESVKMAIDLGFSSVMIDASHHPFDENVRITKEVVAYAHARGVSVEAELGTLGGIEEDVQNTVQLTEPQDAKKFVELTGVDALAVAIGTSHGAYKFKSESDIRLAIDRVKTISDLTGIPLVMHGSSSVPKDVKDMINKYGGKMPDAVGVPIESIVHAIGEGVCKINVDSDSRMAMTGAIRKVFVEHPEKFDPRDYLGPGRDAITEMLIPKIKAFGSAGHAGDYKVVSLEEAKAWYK
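Giardia FBPA (40 nM reagent) was preincubated 10 min at RT with compound (up to 57.5 uM final), then substrate plus GAPDH/TPI/NAD/arsenate coupling system with diaphorase/resazurin was added; resorufin fluorescence (525/598 nm) was read after 20 min.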
Sm TGR block = S. mansoni TGR enzyme inhibition; purified TGR, DTNB reduction, TNB absorbance 405 nm; Potency, µM (titrated, usually from 114 µM), inactives show at the top dose activity change, negative = inhibition, actives largely listed as inhibitors; Q962Y6; 360,000 tested, 3% active; note: nearly all actives have a fitted effect of over 60% in size
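Kinetic colorimetric format: TGR-catalysed, NADPH-driven DTNB reduction monitored via TNB absorbance. Enzyme dispensed at 20 nM; compound exposure 15 min at room temperature before reaction start.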
AmpC inh detg = AmpC beta-lactamase inhibition with detergent present; AmpC hydrolysis of nitrocefin, absorbance 480 nm, 0.01% Triton; Potency, µM (titrated, usually from 114 µM), without a hit: at the top dose activity change, negative = inhibition, usual class: inhibitors; 370,000 tested, 0.041% active;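 note: 0% = no-compound wells and -100% = no-enzyme wells; nearly all actives have a fitted effect of over 25% in size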
Target sequence (P00811 whole entry, looked up): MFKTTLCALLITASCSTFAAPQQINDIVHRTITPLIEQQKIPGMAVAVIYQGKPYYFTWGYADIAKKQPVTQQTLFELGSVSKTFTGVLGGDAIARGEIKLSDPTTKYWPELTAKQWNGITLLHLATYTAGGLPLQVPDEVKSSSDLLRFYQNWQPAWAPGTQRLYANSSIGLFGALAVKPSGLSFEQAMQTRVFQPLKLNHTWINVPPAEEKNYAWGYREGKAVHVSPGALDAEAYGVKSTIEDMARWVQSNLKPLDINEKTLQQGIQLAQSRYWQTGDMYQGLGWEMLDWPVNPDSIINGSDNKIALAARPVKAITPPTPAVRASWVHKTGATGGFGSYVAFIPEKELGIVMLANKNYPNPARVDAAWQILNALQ
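20 mM phosphate pH 7.0 + 0.01% (detergent screen) or 0.0001% Triton X-100; 5.3 nM AmpC reagent; cpd preinc 15 min RT; nitrocefin (800 uM stock) to start; A480 q20 s × 4 min; Activity was normalised to no-enzyme and no-compound control wells.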
AmpC no deterg = AmpC beta-lactamase inhibition without detergent; P00811; AmpC nitrocefin hydrolysis, absorbance 480 nm, 0.0001% Triton; Potency, µM (top dose mostly 57.1 µM), without a hit: at the top dose activity change, negative = inhibition, hits mostly inhibitors; 330,000 tested, 0.52% active;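 note: plate controls were no compound for no effect and no enzyme for full effect; nearly all actives have a fitted effect of over 20% in size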
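AmpC (5.3 nM in the dispensed reagent) in 20 mM phosphate pH 7.0 with 0.01% (detergent screen) or 0.0001% Triton X-100 was preincubated with compounds for 15 min at room temperature. Nitrocefin was then added from an 800 uM solution, and hydrolysis was followed at 480 nm.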
RE007 growth inh = less growth of the S. pombe RE007 Vpr strain; S. pombe RE007 Vpr strain, BacTiter-Glo ATP luminescence, 24 h; Potency, µM (doses to about 92.2 µM), inactives show at the highest dose activity change, negative = less growth, usual class: inhibitors; 360,000 tested, 0.21% active; AID 651644; active = well fitted falling curve with a large enough effect; inconclusive = small, poorly fitted or top-dose-only effect; inactive = no such curve, though single readings can be large or run the other way; note: nearly all actives have a fitted effect of over 50% in size
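Fission yeast RE007 carrying one integrated HIV-1 vpr copy, seeded at OD 0.01 in PMG+AL medium with 23 nL pinned compound. Grown 24 h at 30 degrees; viability read by BacTiter-Glo luminescence after 5 min.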
Numbers without * were called inactive; u = inconclusive; x = no result shown; ! = not confirmed by another sample; [ ] = remark or other dose. Most compounds without a hit are left out; they make up all but 3.4% or so of the library. Unless noted, calls come from the whole dose curve; as a rule, active = well fitted curve in the direction sought with a large enough effect; inconclusive = small, poorly fitted or top-dose-only effect, or another doubt; inactive = no such curve, though single readings can be large; an effect the other way counts as inactive or inconclusive. Unless noted, % is set by controls: 0 for no effect and ±100 for the full control effect; potency is the fitted concentration of half-maximal effect.

SMILES	FBPA Giardia inh	Sm TGR block	AmpC inh detg	AmpC no deterg	RE007 growth inh
Cc1cc(C)n(CC(C)O)c(=O)c1C#N (centres undefined)	0.0%	-4.9%	0.4%	0.316µM*	-3.5%
O=C(NNC(=O)c1csc(-c2cccs2)n1)c1ccc(Cl)cc1	x	x	x	x	-26.0%
O=C(NCc1cccs1)C(Cc1ccccc1)n1cccc1 (centres undefined)	4.4%	39.8µM*	-10.3%	-24.7%	1.8%
CCOc1ccc(C(c2c(O)cc(C)n(Cc3ccco3)c2=O)N2CCCCC2)cc1 (centres undefined)	x	7.08µM*	1.9%	x	x
CCc1ccc2oc(-c3cccc(N)c3)nc2c1	-4.9%	-17.0%	-1.7%	-1.3%	10µM*
Nc1nonc1-c1nc2ccccc2n1CC(=O)Nc1ccccc1	1.9%	-1.5%	-6.2%	-19.9%	5.4%
Cc1cccc(NC(=O)C2CCN(S(=O)(=O)c3c(C)noc3/C=C/c3ccco3)CC2)n1	-4.2%	-4.4%	-4.2%	2.5%	3.8%
CCN(Cc1ccccc1)C(=O)c1ccc(CS(=O)c2ccccc2C)o1 (centres undefined)	x	14.1µM*	6.2%	51.9%	-15.6%
CC1CCN(C(=O)COC(=O)CCCN2C(=O)c3cccc4cccc(c34)C2=O)CC1	x	-8.7%	u	88.8%	-6.9%
Nc1nc(CCl)nc(Nc2cccc3ccccc23)n1	-5.1%	15.8µM*	8.8%	-15.2%	-10.1%
CN(C)CCNc1nc(-c2ccccc2)c2c(c1C#N)CC(C)(C)OC2	3.1%	-18.7%	-11.8%	-3.1%	-10.4%
CCCN1CC=C2C(C#N)=C(N)C(C#N)(C#N)C(c3cccc(OC)c3OC)C2C1 (centres undefined)	u	u	-11.3%	8.8%	-4.7%
Cc1c(NC(=O)C(C)OC(=O)/C=C/c2ccco2)c(=O)n(-c2ccccc2)n1C (centres undefined)	5.2%	44.7µM*	1.5%	-4.6%	5.7%
COc1cccc(NC(=O)c2nc(S(C)(=O)=O)ncc2Cl)c1	11.4%	10µM*	-12.5%	-0.5%	-1.1%
OC1(c2ccc(Br)cc2)CCNCC1	1.8%	50.1µM*	-14.8%	-12.0%	1.0%
CC1CCN(Cc2c(O)ccc3c2O/C(=C\c2ccco2)C3=O)CC1	u	1µM*	1.9%	25.1%	-10.6%
O=C(NCc1ccccc1)C(=O)NCC(c1cccs1)S(=O)(=O)c1cccs1 (centres undefined)	x	u	-0.9%	x	x
Cc1nc(NC(=O)c2ccccc2)sc1-c1csc(Nc2cccc(Cl)c2)n1	-13.4%	10.1%	-11.7%	14.1µM*	x
COC(=O)C1CCCN1C(=O)COc1ccc(Cl)cc1Br (centres undefined)	1.9%	-7.8%	-8.7%	-20.9%	-17.0%
CC(=O)c1c(O)n(C)c(=S)n(-c2ccccc2)c1=O	3.5%	1.4%	0.2%	-10.0%	-19.8%
COc1ccc(-c2c3c(=O)n(C)c(=O)n(C)c3cn2-c2ccc(O)cc2)cc1	3.6%	44.7µM*	-9.2%	-34.8%	2.0%
Nc1ccccc1O	x	u	2.8%	-8.0%	-20.3%
C=CCc1ccccc1OCC(O)CNC (centres undefined)	4.2%	25.1µM*	u	-6.7%	-2.2%
COc1ccc(CCNC(=O)CSc2ccc(-c3ccco3)nn2)cc1	-16.1%	12.6µM*	-8.8%	-17.6%	15.2%
CCOc1ccc(C2C=C(c3ccc(F)cc3)Nc3ncnn32)cc1 (centres undefined)	-20.4%	28.2µM*	-7.4%	-12.2%	-7.4%
SMILES	FBPA Giardia inh	Sm TGR block	AmpC inh detg	AmpC no deterg	RE007 growth inh
COc1cc(CNc2ccc3[nH]c(=O)[nH]c3c2)cc(Br)c1OCC(=O)NC(C)(C)C	-12.4%	12.6µM*	u	51.6%	13.4%
O=C(O)CCc1ccc(-c2cccs2)n1CC1CCCO1 (centres undefined)	7.8%	8.91µM*	-5.9%	-16.2%	-12.4%
COc1ccc(NC(=O)c2ccc(Cl)cc2)c[n+]1[O-]	-0.2%	-6.5%	4.1%	-12.3%	-17.4%
CC1CCN(C(c2ccccc2)c2sc3nc(-c4ccco4)nn3c2O)CC1 (centres undefined)	x	8.1%	1.8%	x	x
Cc1ccc(-c2nnc(-c3ccc(Br)cc3)o2)o1	4.9%	-7.9%	u	-13.6%	-6.9%
Clc1cccc(CSc2nnc(-c3ccccn3)n2Cc2ccco2)c1	5.4%	39.8µM*	-15.0%	16.7%	4.3%
O=C(CN1CCN(c2ccc(F)cc2)CC1)c1ccc2c(c1)OCO2	-8.1%	44.7µM*	-1.1%	-24.4%	-29.5%
Oc1ccccc1O	-17.8%	15.8µM*	u	-22.4%	1.6%[18.4 µM]
C=CCN1C(=O)c2ccc(C(=O)N(C)CC(=O)Nc3ccccc3Cl)cc2C1=O	x	4.1%	-15.5%	-10.6%	-11.9%
CC(C)N1C(=O)C(=O)N(CC(=O)N2CCc3ccccc32)C1=O	x	-18.3%	-1.0%	-17.0%	-16.6%
CCCOc1ccc(NC(=O)CCC(=O)NC(C)c2ccccc2)cc1 (centres undefined)	1.0%	-0.3%	u	-2.2%	-2.5%
COc1ccc(CCN(C)CC(=O)Nc2c(C)cc(C)cc2C)cc1OC	u	100µM*	3.4%	55.0%	17.0%
CN(Cc1ccco1)c1ncnc2ccc(-c3ccccc3Cl)cc12	-8.1%	-6.7%	-4.0%	-9.9%	x
COc1cccc(NC(=O)CN(C)S(=O)(=O)c2ccc3c(c2)n(C)c(=O)c(=O)n3C)c1	x	-13.9%	0.4%	-15.8%	12.6%
COc1ccc(-c2nc(CS(=O)CC(=O)NCCN3CCCCCC3)c(C)o2)cc1OC (centres undefined)	-15.8%	-29.8%	-4.0%	109.5%	-15.6%
COc1cc(/C=C2\SC(N)=NC2=O)cc(Cl)c1O	3.6%	5.6%	-12.6%	-12.0%	6.6%
COCCn1c(C)cc(O)c(C(=O)Nc2cccc(Cl)c2)c1=O	x	3.7%	-3.2%	-8.8%	-4.1%
Cc1ccc(-c2cc(C(=O)Nc3ccc(S(=O)(=O)Nc4cc(C)on4)cc3)c3ccccc3n2)c(C)c1	3.7%	8.4%	u	10µM*	10.4%
O=C(Nc1ccc(Cl)cc1)C1CC2CCCC(C1)C2=O (centres undefined)	-6.2%	-6.8%	-15.2%	-20.4%	7.2%
O=[N+]([O-])c1ccc(/C=[N+](\[O-])[C@@H]2CCCC[C@@H]2/[N+]([O-])=C/c2ccc([N+](=O)[O-])o2)o1	-28.2%	3.55µM*	3.3%	-7.4%	-17.1%
COc1ccc(C(=O)OCc2cc(=O)oc3c(C)c(C)ccc23)cc1S(=O)(=O)N1CCOCC1	x	x	x	x	5.7%
COCCOc1cc(NC(=O)CS(=O)CC(=O)N(C)C)c(Cl)cc1Cl (centres undefined)	2.8%	4.6%	9.7%	-13.0%	-1.4%
C=CCOC(=O)C1=C(C)NC(C)=C(C(=O)OCC=C)C1c1ccc(C)o1	-0.1%	15.8µM*	-7.9%	47.8%	1.2%
CC(C)Cc1nnc(NS(=O)(=O)c2ccc(Cl)cc2)s1	2.3%	-4.0%	u	-20.0%	5.3%

Assay outcomes (PubChem)
